Measurements: the supplement of paper PMC10515830
Structures can show the parent of a compound that is named as a salt.

Tests used:
Conditions in all cases: 10 µM; exposure time 6 h
[1] = test system: Danio rerio larvae (5 dpf); experiment: difference in excitability vs DMSO (percentage points); higher = more excitable than DMSO
How it was run: (§1)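 In 96-well plates, 48 wild-type zebrafish larvae aged 5 dpf per compound received 100 µL egg water with library compound at 10 µM final for 6 h. Three hours into this, a 3-h programme of moving lines and 100 ms, 400Hz tones ran at 28.5 ℃ while plates were photographed every 6 s. Z-LaP Tracker scored the behaviours, and each is given as the compound mean minus the vehicle control mean in percentage points.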

[2] = test system: Danio rerio larvae (5 dpf); experiment: difference in startle response vs DMSO (percentage points); higher = stronger startle than DMSO
How it was run: as §1

[3] = test system: Danio rerio larvae (5 dpf); experiment: difference in activity during first hour vs DMSO (percentage points); higher = more activity than DMSO
How it was run: as §1

[4] = test system: Danio rerio larvae (5 dpf); experiment: difference in habituation to acoustic stimuli vs DMSO (percentage points); higher = more habituation than DMSO
How it was run: as §1

[5] = test system: Danio rerio larvae (5 dpf); experiment: difference in combined optomotor response to red, green and blue moving lines vs DMSO (percentage points); higher = stronger optomotor response than DMSO
How it was run: as §1

Row | Compound | difference in excitability [1] | difference in startle response [2] | difference in activity during first hour [3] | difference in habituation to acoustic stimuli [4] | difference [5]
1 | CCS(=O)(=O)CCn1c([N+](=O)[O-])cnc1C [Tinidazole] | 0.787 | 3.72 | 7.24 | 0.838 | 7.16
2 | O=S(=O)(O)CCS [Mesna] | -4.43 | 2.29 | 12.8 | -1.88 | 6.5
3 | CC[C@@]1(O)C(=O)OCc2c1cc1n(c2=O)Cc2cc3c(CN(C)C)c(O)ccc3nc2-1 [Topotecan (hydrochloride)] | 4.94 | -0.393 | 0.473 | -4.39 | 1.01
4 | CC(C(=O)O)c1cccc(Oc2ccccc2)c1 (stereo not given) [Fenoprofen (calcium salt hydrate)] | 5.22 | 0.479 | -0.54 | -2.86 | -2.31
5 | COC(=O)C1=C(C)NC(C)=C(C(=O)OCCN(C)Cc2ccccc2)C1c1cccc([N+](=O)[O-])c1 (stereo not given) [Nicardipine (hydrochloride)] | 7.46 | -1.35 | 14.3 | -16.5 | -6.14
6 | CCCCCCCC/C=C\CCCCCCCC(=O)NCCO [Oleoyl Ethanolamide] | 3.95 | 1.17 | 2.47 | -3.04 | -0.503
7 | CCOc1cc([C@@H](CS(C)(=O)=O)N2C(=O)c3cccc(NC(C)=O)c3C2=O)ccc1OC [Apremilast] | 0.408 | 3.1 | -6.82 | -0.561 | -3.01
8 | O=C(NCC1CCCCN1)c1cc(OCC(F)(F)F)ccc1OCC(F)(F)F (stereo not given) [Flecainide (acetate)] | 6.44 | -12.4 | -19.1 | -11 | -18.8
9 | O=C(O)P(=O)(O)O [Foscarnet (sodium salt)] | -6.03 | 6.15 | 20.9 | -1.07 | 4.77
10 | CCCCCCOC(=O)CCC(=O)CN [Hexaminolevulinate (hydrochloride)] | 5.6 | 3.54 | 2.02 | 7.86 | 2.47
11 | CN(C)CCc1c[nH]c2ccc(Cn3cncn3)cc12 [Rizatriptan (benzoate salt)] | 9.6 | -1.93 | 6.28 | 2.81 | 7.91
12 | CS(=O)(=O)OCCCCOS(C)(=O)=O [Busulfan] | 1.08 | 2.56 | 2.59 | 2.63 | 3.07
13 | CCN(CC)C(=O)/C(C#N)=C/c1cc(O)c(O)c([N+](=O)[O-])c1 [Entacapone] | 5.12 | -3.47 | 4.7 | 3.38 | 3.62
14 | CC(C)[C@H](N)C(=O)OCC(CO)OCn1cnc2c(=O)nc(N)[nH]c21 (stereo not given in full) [Valganciclovir (hydrochloride)] | -0.104 | 2.52 | -5.18 | 1.35 | 3.33
15 | Cc1nccn1CC1CCc2c(c3ccccc3n2C)C1=O (stereo not given) [Ondansetron (hydrochloride hydrate)] | 12.1 | -1.85 | 6.77 | -3.59 | 4.66
16 | Nc1nc(O)c2ncn(CCC(CO)CO)c2n1 [Penciclovir] | 7.86 | 12.1 | 13.9 | -1.73 | 11.3
17 | CC(C)(C)NCC(O)COc1cccc2c1CCC(=O)N2 (stereo not given) [Carteolol (hydrochloride)] | 4.97 | -3.33 | 6.77 | 1.1 | 4.95
18 | CCCCC(=O)N(Cc1ccc(-c2ccccc2-c2nnn[nH]2)cc1)[C@H](C(=O)O)C(C)C [Valsartan] | -0.389 | 4.11 | 2.08 | -3.08 | 3.88
19 | C=CC[C@@H]1/C=C(\C)C[C@H](C)C[C@H](OC)[C@H]2O[C@@](O)(C(=O)C(=O)N3CCCC[C@H]3C(=O)O[C@H](/C(C)=C/[C@@H]3CC[C@@H](O)[C@H](OC)C3)[C@H](C)[C@@H](O)CC1=O)[C@H](C)C[C@@H]2OC | 27 | -6.28 | 5.28 | -10.2 | -13.7
20 | C#C[C@]1(O)CC[C@H]2[C@@H]3CCC4=CC(=O)CC[C@@H]4[C@H]3CC[C@@]21C [Norethindrone] | 4.84 | -3.95 | -0.842 | 2.6 | 11.2
21 | COc1cc(C)c(/C=C/C(C)=C/C=C/C(C)=C/C(=O)O)c(C)c1C [Acitretin] | 6.34 | -12.5 | 50.6 | -15.4 | -20.9
22 | C=C1CCN([C@H](C)[C@](O)(Cn2cncn2)c2ccc(F)cc2F)CC1 [Efinaconazole] | 14.8 | -1.57 | -5.8 | -7.46 | 1.58
23 | COc1ccccc1OCC(O)CO (stereo not given) [Guaifenesin] | 1.91 | -2.97 | 10.9 | 3.83 | 6.79
24 | CN1CCC[C@@H]1CCO[C@](C)(c1ccccc1)c1ccc(Cl)cc1 [Clemastine (fumarate)] | 26.5 | -6.88 | -0.468 | -2.97 | 6.17
25 | CCc1nc(N)nc(N)c1-c1ccc(Cl)cc1 [Pyrimethamine] | 12.2 | 1.26 | 9.34 | -3.84 | 5.09

Row | Compound | difference in excitability [1] | difference in startle response [2] | difference in activity during first hour [3] | difference in habituation to acoustic stimuli [4] | difference [5]
26 | CC(Oc1c(Cl)cccc1Cl)C1=NCCN1 (stereo not given) [Lofexidine (hydrochloride)] | 5.84 | 4.45 | 2.08 | 0.884 | 10.9
27 | C#C[C@]1(O)CC[C@H]2[C@@H]3CCC4=CC(=O)CC[C@@H]4[C@H]3CC[C@@]21CC [Levonorgestrel] | 2.02 | -3.01 | -12.7 | -0.397 | 3.05
28 | C[C@@H](O[C@H]1OCCN(Cc2n[nH]c(=O)[nH]2)[C@H]1c1ccc(F)cc1)c1cc(C(F)(F)F)cc(C(F)(F)F)c1 [Aprepitant] | 9.22 | -5.06 | 6.23 | -3.45 | 4.82
29 | Nc1ccc(S(=O)(=O)Nc2ncccn2)cc1 [Sulfadiazine] | 11.9 | 4.72 | 7.75 | 1.42 | -1.28
30 | N=C(N)N/N=C/c1c(Cl)cccc1Cl [Guanabenz (hydrochloride)] | 1.72 | 17.3 | -12.1 | 5.15 | 8.58
31 | CCC1=C(C)CN(C(=O)NCCc2ccc(S(=O)(=O)NC(=O)N[C@H]3CC[C@H](C)CC3)cc2)C1=O [Glimepiride] | -3.07 | 2.59 | 2.62 | 3.43 | -2.24
32 | C=CC(=O)Nc1cc(Nc2nccc(-c3cn(C)c4ccccc34)n2)c(OC)cc1N(C)CCN(C)C | 8.96 | -2.41 | -13.4 | -6.69 | 2.87
33 | CN(C)CCCC1(c2ccc(F)cc2)OCc2cc(C#N)ccc21 (stereo not given) [Citalopram (hydrobromide)] | 8.67 | -1.92 | -12.8 | -3.86 | -4.06
34 | O=C(O)C(=O)O.[NH-][C@@H]1CCCC[C@H]1[NH-].[Pt+2] [Oxaliplatin] | -8.81 | 2.6 | -6.68 | 11.3 | 1.69
35 | CO[C@H]1O[C@@H]2O[C@@]3(C)CC[C@H]4[C@H](C)CC[C@@H]([C@H]1C)[C@@]24OO3 [Artemether] | 17.2 | 3.03 | -1.53 | 3.23 | 7.61
36 | NS(=O)(=O)c1cc2c(cc1C(F)(F)F)NCNS2(=O)=O [Hydroflumethiazide] | 2.46 | 7.8 | 0.32 | -1.14 | -2.31
37 | C=C1CC[C@H](O)C/C1=C/C=C1\CCC[C@]2(C)[C@@H]([C@H](C)CCCC(C)(C)O)CC[C@@H]12 [25-hydroxy Vitamin D3] | 4.23 | -8.24 | 8.17 | -5.95 | -5
38 | COc1ccc(CCN(C)CCCC(C#N)(c2ccc(OC)c(OC)c2)C(C)C)cc1OC (stereo not given) [Verapamil (hydrochloride)] | 7.52 | -8.68 | -17.7 | -4.3 | -6.45
39 | O=c1ccc2ccc(OCCCCN3CCN(c4cccc5sccc45)CC3)cc2[nH]1 [Brexpiprazole] | 13.2 | -1.39 | 25.4 | -17.4 | -9.77
40 | Nc1cc(Cl)c(N=C2NCCN2)c(Cl)c1 [Apraclonidine (hydrochloride)] | 8.82 | 7.97 | -13.7 | -0.961 | -2.54
41 | CC1=Nc2ccc(Cl)cc2S(=O)(=O)N1 [Diazoxide] | -4.99 | 1.05 | 4.03 | -3.84 | 5.23
42 | Cc1nc(Nc2ncc(C(=O)Nc3c(C)cccc3Cl)s2)cc(N2CCN(CCO)CC2)n1 [Dasatinib] | 11.4 | -1.6 | -4.95 | 1.58 | -0.962
43 | CCOC(=O)[C@H](CCc1ccccc1)N[C@@H](C)C(=O)N1Cc2cc(OC)c(OC)cc2C[C@H]1C(=O)O [Moexipril (hydrochloride)] | 11.9 | -4.62 | 7.71 | 2.63 | -1.21
44 | CCO/N=C(\C(=O)N[C@@H]1C(=O)N2C(C(=O)[O-])=C(Sc3nc(-c4cc[n+](C)cc4)cs3)CS[C@H]12)c1nsc(NP(=O)(O)O)n1 | 2.56 | 0.685 | 4.29 | -3.93 | -5.35
45 | C[C@@H]1CCO[C@H]2Cn3cc(C(=O)NCc4ccc(F)cc4F)c(=O)c(O)c3C(=O)N12 [Dolutegravir] | 9.08 | 3.83 | 7.43 | 1.07 | 7.64
46 | CN/C(=N\CCSCc1nc[nH]c1C)NC#N [Cimetidine] | -1.49 | 2.86 | 11.1 | 4.18 | 8.46
47 | CC1(C)NC(=O)N(c2ccc([N+](=O)[O-])c(C(F)(F)F)c2)C1=O [Nilutamide] | 3 | -2.08 | -12.2 | 3.08 | -5.94
48 | CCc1c(Cl)c(O)c(Cl)c(O)c1C(=O)O[C@H]1[C@H](O)[C@H](OC)[C@H](OCC2=CC=CC[C@H](O)C(C)=C[C@H](CC)[C@@H](O[C@@H]3OC(C)(C)C(OC(=O)C(C)C)[C@H](O)[C@@H]3O)C(C)=CC(C)=CC[C@@H]([C@@H](C)O)OC2=O)O[C@@H]1C (stereo not given in full) [Fidaxomycin] | 1.12 | 8.11 | 12.6 | 4.21 | 4.75
49 | Cc1ncc([N+](=O)[O-])n1CC(C)O (stereo not given) [Secnidazole] | 4.12 | -1.25 | 19.9 | -6.46 | 6.66
